Entries with a potency or affinity are not part of this list.

Test [1] deals with Klebsiella pneumoniae. The settings on record: Concentration 32 ug.mL-1;; ASSAY_TEST Inhibition of Bacterial Growth; detection method Absorption (OD600); MEDIA CAMHB; plate type 384well; NBS; CORNING #3640; time 18 hr.
Test [2] has as its system Candida albicans. The settings on record: Concentration 32 ug.mL-1; ASSAY_TEST Inhibition of Fungal Growth; detection method Absorption (OD530).
Test [3] deals with Cryptococcus neoformans. The settings on record: Concentration 32 ug.mL-1; ASSAY_TEST Inhibition of Fungal Growth; detection method Resazurin; Absorption (OD600-OD570); plate type 384well; NBS; CORNING #3640.

For orientation: Inhibition means the drop in the measured response relative to a control, in per cent. With `O=C(Cn1nc2c(Oc3ccccc3)nc3ccccc3n2c1=O)Nc1ccc2c(c1)OCO2`, the Inhibition was 4.55% in test [1], 16.43% in test [2] and -9.27% in test [3].

As to `Cc1ccc(Oc2nccn3c(=O)n(CC(=O)Nc4ccc(C)cc4Br)nc23)cc1`, the values for the Inhibition in test [1], in test [2] and in test [3] were 1.71%, 0.3% and -4.1%, respectively.

On to `O=C(CSc1nnc2c(=O)n(-c3ccccc3)ccn12)Nc1cccc(Cl)c1`, for which the values for the Inhibition in test [1], in test [2] and in test [3] were 1.21%, -0.19% and -20.21%, respectively.

Turning to `Cc1cccc(-c2nc(CSc3nc4ccccc4n4c(C(C)C)nnc34)c(C)o2)c1`, the values for the Inhibition in test [1], in test [2] and in test [3] were 12.8%, 8.07% and -24.07%, respectively.

The record behind these values is ChEMBL document CHEMBL4513146, “CO-ADD screening of Karazin Kharkiv National University (Ukraine) compounds”.
